ERK EGF block – inhibitors of EGF-stimulated ERK signaling pathway; HEK293-V1b, EGF-stimulated phospho-ERK AlphaScreen; Potency, µM (doses to about 11.5 µM), without a hit: at the top dose activity change, negative = inhibition, actives largely listed as inhibitors; hit rate 0.41% among 130,000;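 further: potency means the concentration at half of the fitted maximal effect; plate controls were stimulated vehicle wells for no effect and unstimulated vehicle basal for full effect; nearly all actives have a fitted effect of over 55% in size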
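V1b-HEK293, 1% FBS o/n; cpd 30 min 37C; EGF 25 nM final, 5 min; lyse 10 min; AlphaScreen beads 5 h RT. Normalized DMSO basal vs EGF max; Hill AC50.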
pERK EGF inh – confirmation of ERK pathway inhibitors under EGF stimulation; shares compounds with ERK EGF block; HEK293 EGF-stimulated ERK phosphorylation, AlphaScreen; Potency, µM (series often up to 57.5 µM), for inactives: at the top dose activity change, negative = inhibition, hits mostly inhibitors; hit rate 60% among 60; AID 1725
c-Raf inh – blocks human c-Raf kinase activity; shares compounds with ERK EGF block; c-Raf kinase inhibition, homogeneous biochemical assay; activity change, negative = inhibition, % at 76.9 µM; 70 tested, under 10 active; AID 1728
Target sequence (P04049 whole entry, looked up): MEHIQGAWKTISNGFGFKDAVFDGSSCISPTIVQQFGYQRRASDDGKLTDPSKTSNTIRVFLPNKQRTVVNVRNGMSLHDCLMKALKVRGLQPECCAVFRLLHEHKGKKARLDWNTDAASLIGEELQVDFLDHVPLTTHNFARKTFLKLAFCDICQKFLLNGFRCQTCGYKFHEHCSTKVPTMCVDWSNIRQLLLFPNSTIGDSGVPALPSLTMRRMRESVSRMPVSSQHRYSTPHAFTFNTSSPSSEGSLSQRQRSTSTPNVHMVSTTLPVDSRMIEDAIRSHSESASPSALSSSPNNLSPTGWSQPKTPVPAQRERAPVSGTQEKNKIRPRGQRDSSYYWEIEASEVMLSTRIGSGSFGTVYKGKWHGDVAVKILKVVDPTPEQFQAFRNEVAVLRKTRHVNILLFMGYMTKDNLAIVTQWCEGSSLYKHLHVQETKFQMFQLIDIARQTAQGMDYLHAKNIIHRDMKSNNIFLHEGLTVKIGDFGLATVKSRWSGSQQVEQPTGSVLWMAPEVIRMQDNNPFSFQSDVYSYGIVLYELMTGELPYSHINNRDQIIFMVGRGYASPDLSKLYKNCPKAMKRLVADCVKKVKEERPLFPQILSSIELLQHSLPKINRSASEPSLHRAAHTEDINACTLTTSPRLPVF
MEK1 kinase inh – ERK pathway inhibitors follow-up: human MEK1 kinase inhibition; shares compounds with ERK EGF block; homogeneous MEK kinase activity assay, ERK pathway; Potency, µM (top dose mostly 76.9 µM), for inactives: at the highest dose activity change, negative = inhibition, hits mostly inhibitors; 70 tested, under 10 active
An asterisk follows results filed as active; u = inconclusive; x = no result shown; [ ] = remark or other dose. This is one part of a sample in which hits are shown more often than they occur. The call rests on the fitted dose curve; in most records, active means well fitted curve in the direction sought with a large enough effect; inconclusive means small, poorly fitted or top-dose-only effect, or another doubt; inactive means no such curve, though single readings can be large; an effect the other way counts as inactive or inconclusive.

SMILES	ERK EGF block	others
CCCCc1cn([C@@H](CCCCN)C(=O)N2CCNCC2)nn1	6.4%[57.5 µM]
CCOC(=O)C1CCN(C(=O)c2ccccc2NS(=O)(=O)c2ccc(F)c(F)c2)CC1	9.0%
CCN(CC)S(=O)(=O)c1cccc(NC(=O)c2cncc(Br)c2)c1	-7.4%
Cc1ccc(-c2cc(C(F)F)nc(NCc3cccs3)n2)cc1	7.4%
Cc1ccc2c(Cl)c(C(=O)Nc3ccc4c(c3)OCO4)sc2c1	0.4%
CN(C)c1ccnc(-c2cccc(NS(C)(=O)=O)c2)n1	15.8%
C=C(CC1([C@@H](NP(=O)(c2ccccc2)c2ccccc2)[C@H]2C[C@@H]2CCCC)CC1)c1cccc(OC)c1	0.6%
C=C[C@@]1(C)CC(=O)[C@@]2(O)[C@@]3(C)[C@@H](O)CCC(C)(C)[C@@H]3[C@H](O)[C@H](OC(C)=O)[C@@]2(C)O1	-5.3%	pERK EGF inh=-9.3%;c-Raf inh=-3.2;MEK1 kinase inh=-6.7%
Cn1nc(-c2ccc(Cl)cc2)nc2c(=O)n(C)c(=O)nc1-2	u	pERK EGF inh=u;c-Raf inh=u;MEK1 kinase inh=u
CN(C)/C=C1/C(=O)N(c2ccc([N+](=O)[O-])cc2)N=C1c1ccccc1	-5.7%
CCOc1ccc(C(C)=O)cc1CSc1nnnn1-c1ccc(O)cc1	-0.6%
Cc1ccc(/C=N/Nc2ncnc3nc[nH]c23)cc1	8.8%[57.5 µM]
COc1ccc(NC(=S)N(CCC(C)C)C(C)c2ccncc2)cc1 (stereo not given)	-6.1%[57.5 µM]
COc1ccc(C2c3ccc4ccccc4c3Oc3ncn(CCCO)c(=N)c32)cc1OC (stereo not given)	-9.9%[57.5 µM]
CS(=O)(=O)CCNCc1nc(-c2ccc3ncnc(Nc4ccc(OCc5cccc(F)c5)c(Cl)c4)c3c2)cs1	1µM*	pERK EGF inh=0.708µM*;c-Raf inh=-9.6;MEK1 kinase inh=-13.2%
CCCOc1ccc(CN2CCOCC2)cc1OC	4.0%[57.5 µM]
COc1cnc(-c2cccc(C(F)(F)F)c2)nc1OC	2.9%
O=C1c2cccc3c(N4CCCCC4)ccc(c23)C(=O)N1c1ccccc1O	-0.4%
Cc1ccc(NC(=O)CCC(=O)N/N=C/C=C/c2ccccc2)cc1	1.1%
COc1ccc(NC(NC(=O)c2cccnc2)C(Cl)(Cl)Cl)cc1 (stereo not given)	4.0%
Cc1sc2ncnc(N)c2c1C	-6.9%[57.5 µM]
Cc1cccc(-n2c(O)cnc2Nc2nc(C)cc(C)n2)c1	7.0%
O=C(c1nnc(Cc2ccc(Cl)cc2)o1)N1CCc2ccccc2C1	-2.6%
CC1(C)C(=O)Nc2ccccc2N1C(=O)CSc1nc(-c2ccccc2)cs1	10.5%
Cc1nn(-c2ccccc2)c(Cl)c1/C=C1\C(=O)N(C)C(=S)N1C	-0.7%
SMILES	ERK EGF block	others
Cc1onc(-c2ccccc2)c1C(=O)N/N=C/c1ccco1	-7.1%[57.5 µM]
CCOc1cccc(C2C(C#N)=C(N)Oc3cc(C)[nH]c(=O)c32)c1OCC (stereo not given)	0.9%[57.5 µM]
Cc1ccccc1S(=O)(=O)Nc1ncnc2scc(-c3ccccc3)c12	8.6%
CCOC(=O)c1sc(NC(=O)COC(=O)CNC(=O)c2ccco2)c(C(=O)OCC)c1C	13.9%
Cc1nc2ccccc2nc(=O)c1NNc1ccccc1	x	pERK EGF inh=14.1µM*;c-Raf inh=-5.9;MEK1 kinase inh=-2.2%
Cc1cccc(N=C2NC(=O)/C(=C/c3cccn3C)S2)c1	0.6%[57.5 µM]
CC1(C)OC(c2ccccc2)=C/C(=C/C=C2C(=O)c3ccccc3C2=O)O1	u	pERK EGF inh=u;c-Raf inh=-12.1;MEK1 kinase inh=-6.6%
CC(C)CC1(C(=O)O)C=CCN1C(=O)c1ccccc1 (stereo not given)	18.5%
CC(=O)N1CCC(=NNc2nc3ccccc3s2)CC1	u	pERK EGF inh=u;c-Raf inh=u;MEK1 kinase inh=-3.9%
CC(Oc1ccccc1)C(=O)NNC(=O)c1ccccn1 (stereo not given)	10.0%
COc1cccc(-c2ccc3ncnc(NCc4ccccc4OC)c3c2)c1	18.1%
O=C1c2ccccc2C(=O)c2c([N+](=O)[O-])ccc(O)c21	-13.8%[57.5 µM]
CCOC(=O)Cn1c(=N)n(CCOc2ccc(Br)cc2)c2ccccc21	-11.0%[57.5 µM]
COc1cc2ncnc(Nc3ccc(F)c(Cl)c3)c2cc1OCCCN1CCOCC1	x	c-Raf inh=-22.8;MEK1 kinase inh=3.9%
NC(=O)CC[C@@H]1NC(=O)[C@H](Cc2ccccc2)NC(=O)[C@H](Cc2ccc(O)cc2)NC(=O)[C@@H](N)CSSC[C@@H](C(=O)N2CCC[C@H]2C(=O)N[C@@H](CCCN=C(N)N)C(=O)NCC(N)=O)NC(=O)[C@H](CC(N)=O)NC1=O	0.6%
CS(=O)(=O)Nc1cccc(-c2ccc3ncnc(Nc4ccc(F)cc4)c3c2)c1	1.12µM*	pERK EGF inh=1.41µM*;c-Raf inh=-35.5;MEK1 kinase inh=17.9%
CN(C)c1ccc(-c2ccc3ncnc(NCc4ccccc4)c3c2)cc1	8.91µM*	pERK EGF inh=11.2µM*;c-Raf inh=u;MEK1 kinase inh=0.0%
COc1ccc(-c2n(CC(=O)OC3CC(C)CCC3C(C)C)c3ccccc3[n+]2C)cc1 (stereo not given)	1.78µM*	pERK EGF inh=-12.7%;c-Raf inh=-12.5;MEK1 kinase inh=-6.6%
Fc1ccc(CN2CCN(C(=S)NCCc3ccccc3)CC2)c(Cl)c1	-1.3%
Cc1cc(N/N=C2\CC(C)CC(C)(C)C2)nc2ccccc12 (stereo not given)	-5.2%
OCCN1CCN(CC(O)C(F)(F)F)CC1 (stereo not given)	-5.9%
CC(C)c1c(O)ccc2c1CCC1[C@@](C)(CO)CCC[C@@]21C (stereo not given in full)	11.9%
COc1ccc(/C=C(\NC(=O)c2ccc([N+](=O)[O-])cc2)C(=O)N2CCOCC2)cc1	-6.0%
COc1ccc2nc(N=NC3=C(O)CC(C)(C)CC3=O)sc2c1	0.9%
CC(C)C[C@H]1C(=O)N2CCCC2[C@]2(O)O[C@](NC(=O)[C@@H]3C=C4c5cccc6[nH]c(Br)c(c56)C[C@H]4N(C)C3)(C(C)C)C(=O)N12 (stereo not given in full)	-0.7%
SMILES	ERK EGF block	others
O=c1[nH]c(=O)n([C@@H]2O[C@H](CO)[C@@H](O)[C@H]2O)cc1F	1.6%
COC(=O)[C@@]1(Cc2ccc(OC)cc2)[C@@H]2C(=CC(=O)[C@H]2CC(=O)C(=O)N2CCCC2)CN1C(=O)c1ccccc1	-5.5%
COC(=O)c1ccc(=O)c2nc3/c(=C/O)c(O)cc(=O)c3[nH]c12	-3.1%[57.5 µM]
O=C(Nc1ccc(Cl)cc1)Nc1ccccc1Sc1ncc([N+](=O)[O-])s1	-3.5%[57.5 µM]
CCN(CC)CC(=O)Nc1cccc2c1C(=O)c1ccccc1C2=O	-7.6%
CCOC(=O)C1=C(O)C(=O)N(c2ccccc2)C1c1cccc([N+](=O)[O-])c1 (stereo not given)	10.5%[57.5 µM]
Cc1cc(-c2ccccc2)n(-c2cc(N/N=C/c3ccccc3O)ncn2)n1	10µM*	pERK EGF inh=u;c-Raf inh=-7.3;MEK1 kinase inh=-17.5%
Cc1cc(C)n2ncc(C(=O)Nc3cccc(O)c3)c2n1	-6.7%
Cc1onc(-c2ccccc2)c1C(=O)N/N=C/c1cccc(O)c1	40.0%
Cc1ccc2nc(=O)c(NNc3ccccc3)cnc2c1	14.1µM*	c-Raf inh=-16.0;MEK1 kinase inh=3.8%
CCCC(=O)Nc1sc2c(c1C(=O)OC)C(C(=O)OC)CC2 (stereo not given)	-4.0%
O=C1c2ccc(O)c(O)c2C(=O)c2c(O)ccc(O)c21	7.94µM*	pERK EGF inh=10µM*;c-Raf inh=u;MEK1 kinase inh=u
CCC(=O)Nc1ccc(Nc2nc(C)c([N+](=O)[O-])c(Nc3ccc(NC(=O)CC)cc3)n2)cc1	-1.5%
COc1cc2ncnc(NCc3cccc(Cl)c3)c2cc1OC	0.447µM*	pERK EGF inh=1.78µM*;c-Raf inh=u;MEK1 kinase inh=1.3%
O=C1c2ccccc2C(=O)c2c1cccc2N1CCCC1	10µM*	pERK EGF inh=15.8µM*;c-Raf inh=u;MEK1 kinase inh=u
CCn1c(=O)c2[nH]c(-c3ccccc3)nc2n(CC)c1=O	12.2%	c-Raf inh=-12.5;MEK1 kinase inh=-7.0%
Cc1ccc(NC(=O)/C=C/C(=O)O)c([N+](=O)[O-])c1	-3.1%
Cc1cccc(NC(=O)CSc2ccc(C(N)=O)cc2[N+](=O)[O-])c1C	-1.7%
CCN(CC)C(C(=O)NC1CCCCC1)c1ccc(C)cc1 (stereo not given)	4.9%

High-throughput results as filed in PubChem.
